Measured values: PubChem BioAssay (EPA / NIEHS)
Active and inactive are the calls of the source. The calls were made as follows: active = hit-call score of the fitted dose curve at least 0.9, where 1 is the maximum; inactive = score below 0.9.

Tests used:
[1] = APR_HepG2_P-H2AX_72hr: Apredica 72-hour HepG2 Assay for H2AX Phosphorylation (AID 2282916); settings: imaging, actives raise or lower the signal;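 also: phospho-histone H2A.x immunostain intensity per cell marking DNA damage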
Method in brief: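 Phospho-histone H2A.x immunofluorescence, multiplexed with Hoechst and c-Jun, quantified by high-content imaging. Compounds applied to HepG2 for 72 h across ten concentrations (0.39–200 uM, 0.5% DMSO), in duplicate; DMSO baseline.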

[2] = APR_HepG2_MitoMembPot_72hr: Apredica 72-hour HepG2 Assay for Mitochondrial Membrane Potential (AID 2282917); settings: imaging, actives raise or lower the signal
Method in brief: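 HepG2 cells dosed 72 hr with compound at 0.39–200 uM in duplicate, 0.5% v/v DMSO final. Mitochondria stained with 250 nM MitoTracker Red CMXRos for 30 min before formaldehyde fixation, imaged by high-content fluorescence; bidirectional fit versus DMSO.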

[3] = APR_HepG2_MitoticArrest_72hr: Apredica 72-hour HepG2 Assay for Mitotic Arrest (AID 2282918); settings: high-content imaging, actives raise or lower the signal
Method in brief: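 Mitotic arrest in HepG2 is scored from phospho-histone H3 staining after 72 hr dosing across 0.39–200 uM, with DMSO at 0.5% v/v. Nuclei are identified by Hoechst 33342 and fluorescence intensity is quantified per cell.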

[4] = APR_HepG2_MicrotubuleCSK_72hr: Apredica 72-hour HepG2 Assay for Microtubule CSK Stabilty (AID 2282919); settings: HepG2 microtubule cytoskeleton, high-content imaging, actives raise or lower the signal
Method in brief: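 HepG2, 72 hr cmpd exposure, 0.39–200 uM (10 pts, duplicate), 0.5% DMSO. 3.7% formaldehyde fix, 0.5% Triton perm, anti-alpha-tubulin/Cy5 plus Hoechst. HCS fluorescence intensity; bidirectional fit vs DMSO baseline; taxol as positive control.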

[5] = APR_HepG2_P-H2AX_24hr: Apredica 24-hour HepG2 Assay for H2AX Phosphorylation (AID 2282920); settings: high-content imaging, actives raise or lower the signal
Method in brief: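 Signal comes from a FITC-labeled secondary detecting phospho-histone H2A.x in fixed HepG2 cells, quantified by automated imaging at 20x. Dosing ran 24 hr across 0.39–200 uM with 0.5% v/v DMSO.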

[6] = APR_HepG2_StressKinase_72hr: Apredica 72-hour HepG2 Assay for Stress Kinase (AID 2282921); settings: HepG2 stress kinase (phospho-c-Jun) imaging, actives raise or lower the signal
Method in brief: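 Stress kinase signal is phospho-c-Jun immunofluorescence (1:500 primary, Cy3 secondary) in fixed, permeabilized human HepG2 cells imaged at 20x. Exposure lasted 72 hr over ten concentrations from 0.39 to 200 uM, 0.5% DMSO, in duplicate. Bidirectional fit versus DMSO.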

[7] = APR_HepG2_StressKinase_24hr: Apredica 24-hour HepG2 Assay for Stress Kinase (AID 2282922); settings: HepG2 stress kinase (phospho-c-Jun) imaging, actives raise or lower the signal
Method in brief: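 Read-out: phospho-c-Jun immunofluorescence (Cy3 secondary) quantified by high-content imaging at 20x, nuclei defined by Hoechst 33342. Human HepG2 liver cells dosed 24 hr, 0.39–200 uM, DMSO 0.5% v/v; gain or loss of signal fitted relative to DMSO.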

[8] = APR_HepG2_p53Act_72hr: Apredica 72-hour HepG2 Assay for p53 Activation (AID 2282923); settings: high-content imaging, actives raise or lower the signal;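 also: average cellular p53 protein immunofluorescence intensity in HepG2 cells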
Method in brief: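 After 72 h with compound (ten points, 0.39 to 200 uM, final DMSO 0.5% v/v), fixed HepG2 cells were labelled with sheep anti-p53 and Hoechst 33342 and imaged; gain or loss versus DMSO scored.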

[9] = APR_HepG2_MitoMass_72hr: Apredica 72-hour HepG2 Assay for Mitochondrial Mass (AID 2282924); settings: high-content imaging, actives raise or lower the signal;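 also: MitoTracker Red CMXRos stain intensity per cell imaged as mitochondrial mass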
Method in brief: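 Read-out: MitoTracker Red fluorescence intensity from automated imaging (20x, six fields per well) in human HepG2 liver cells. Dosing ran 72 hr, 0.39–200 uM, 0.5% DMSO; bidirectional curve fitting versus DMSO baseline.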

[10] = ATG_CRE_CIS: Attagene CIS-FACTORIAL HepG2 Assay for human cAMP Responsive Element (CRE) binding protein 3 (AID 2282926); settings: HepG2 CRE cis-reporter, Attagene multiplexed mRNA; actives raise or lower the signal
Method in brief: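 Cells carrying cis-regulated reporter constructs respond through their own endogenous factors. After 24 h treatment, RNA is reverse-transcribed, amplified, labelled and sized by capillary electrophoresis; up- and down-regulation are both scored against vehicle.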

[11] = target: CCAAT/enhancer-binding protein beta (Homo sapiens) (UniProt P17676); assay: ATG_C_EBP_CIS: Attagene CIS-FACTORIAL HepG2 Assay for human CCAAT/Enhancer Binding Protein (C/EBP) beta (AID 2282927); settings: HepG2 Attagene cis-factorial transcription factor reporter; actives raise or lower the signal
Method in brief: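 HepG2 transiently transfected with multiplexed reporter units under cis-regulatory promoters reporting endogenous C/EBPb activity. After 24 h exposure, reporter mRNA assayed by RT-PCR, fluorescent labelling, HpaI digestion and capillary electrophoresis; bidirectional fitting versus DMSO.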

[12] = ATG_CMV_CIS: Attagene CIS-FACTORIAL HepG2 Assay for human CMV (Internal Marker) (AID 2282928); settings: HepG2 CMV promoter reporter, transcription factor profiling; actives raise or lower the signal;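 also: endpoint acts as a background internal control marker rather than a target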
Method in brief: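 Readout: fluorescent reporter cDNA fragments separated by capillary electrophoresis after RT-PCR and HpaI cut. Cells: HepG2 carrying transfected cis-promoter reporter constructs, dosed 24 h. Endpoint serves as background internal-marker control, fit bidirectionally versus DMSO.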

[13] = ATG_DR4_LXR_CIS: Attagene CIS-FACTORIAL HepG2 Assay for human Liver X Receptor (LXR), DR4 submotif (AID 2282929); settings: HepG2 Attagene DR4 cis-reporter, mRNA transcription; actives raise or lower the signal
Method in brief: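 DR4 cis-reporter in HepG2, 24 h exposure. Detection: RT-PCR, 6-FAM labelling, CE fragment analysis. Endpoint fitted bidirectionally, DMSO = baseline.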

[14] = ATG_AP_1_CIS: Attagene CIS-FACTORIAL HepG2 Assay for human Activator Protein 1 (AP-1) (AID 2282931); settings: HepG2 Attagene cis-factorial AP-1 reporter mRNA; actives raise or lower the signal
Method in brief: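 Cis-regulated reporter units transiently expressed in HepG2 report endogenous transcription-factor activity. Signal: reporter mRNA at 24 h, via RT-PCR and fluorescent capillary electrophoresis. Endpoint derived by bidirectional fitting, DMSO as negative control.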

[15] = ATG_AP_2_CIS: Attagene CIS-FACTORIAL HepG2 Assay for human Activator Protein 2 (AP-2) (AID 2282932); settings: HepG2 AP-2 cis-reporter, Attagene transcription factor profiling; actives raise or lower the signal
Method in brief: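 Liver-derived HepG2 line, cis-reporter system measuring endogenous factors; 24 h dosing; reporter mRNA detected by fluorescent RT-PCR and capillary electrophoresis.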

[16] = ATG_BRE_CIS: Attagene CIS-FACTORIAL HepG2 Assay for human Bone Morphogenetic Protein (BMP) Response Element (BRE) (AID 2282933); settings: HepG2 BMP response element reporter, Attagene transcription factor profiling; actives raise or lower the signal
Method in brief: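 Read-out: reporter mRNA induction quantified by RT-PCR and capillary electrophoresis after 24 h chemical exposure of transfected HepG2 cells. Endogenous factor activity on the BMP response element; gain or loss fitted against DMSO baseline.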

[17] = target: Retinoic acid receptor alpha (Homo sapiens) (UniProt P10276); assay: ATG_DR5_RAR_CIS: Attagene CIS-FACTORIAL HepG2 Assay for human Retinoic Acid Receptor Alpha (RARE), DR5 submotif (AID 2282934); settings: HepG2 Attagene cis-factorial RARE DR5 reporter, mRNA; actives raise or lower the signal
Method in brief: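 HepG2 cells transiently transfected with multiplexed reporter units; DR5 cis-element drives reporter through endogenous transcription factors. After 24 h dosing, reporter mRNA quantified by RT-PCR, fluorescent labeling, HpaI digestion and capillary electrophoresis; bidirectional fitting versus DMSO.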

[18] = target: Transcription factor E2F1 (Homo sapiens) (UniProt Q01094); assay: ATG_E2F_CIS: Attagene CIS-FACTORIAL HepG2 Assay for human E2F Transcription Factor 1 (AID 2282935); settings: HepG2 Attagene cis-reporter, E2F reporter RNA transcripts; actives raise or lower the signal
Method in brief: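 Liver-derived HepG2 cells expressing transfected promoter-driven reporter units received test chemical for 24 hours. Signal gains or losses were fitted bidirectionally against DMSO.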

[19] = APR_HepG2_NuclearSize_72hr: Apredica 72-hour HepG2 Assay for Nuclear Size (AID 2282925); settings: high-content imaging, actives raise or lower the signal
Method in brief: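 Read-out: nuclear diameter from Hoechst 33342 images (ArrayScan, 20x, six fields/well), via cell-cycle image analysis. HepG2 were dosed 0.39–200 uM for 72 hr in 0.5% DMSO. Bidirectional fit relative to DMSO.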

[20] = target: Aryl hydrocarbon receptor (Homo sapiens) (UniProt P35869); assay: ATG_Ahr_CIS: Attagene CIS-FACTORIAL HepG2 Assay for human Aryl Hydrocarbon Receptor (Ahr) (AID 2282930); settings: HepG2 AhR cis-factorial reporter transcription; actives raise or lower the signal
Method in brief: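 HepG2 cells transiently transfected with cis-element-driven multiplexed reporter units; endogenous AhR activity read as reporter mRNA 24 h after dosing, via RT-PCR, 6-FAM labelling, HpaI digestion and capillary electrophoresis. Bidirectional fit relative to DMSO.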

Measured: AC50

Chain of Aryl hydrocarbon receptor (Homo sapiens) (P35869 whole entry, looked up): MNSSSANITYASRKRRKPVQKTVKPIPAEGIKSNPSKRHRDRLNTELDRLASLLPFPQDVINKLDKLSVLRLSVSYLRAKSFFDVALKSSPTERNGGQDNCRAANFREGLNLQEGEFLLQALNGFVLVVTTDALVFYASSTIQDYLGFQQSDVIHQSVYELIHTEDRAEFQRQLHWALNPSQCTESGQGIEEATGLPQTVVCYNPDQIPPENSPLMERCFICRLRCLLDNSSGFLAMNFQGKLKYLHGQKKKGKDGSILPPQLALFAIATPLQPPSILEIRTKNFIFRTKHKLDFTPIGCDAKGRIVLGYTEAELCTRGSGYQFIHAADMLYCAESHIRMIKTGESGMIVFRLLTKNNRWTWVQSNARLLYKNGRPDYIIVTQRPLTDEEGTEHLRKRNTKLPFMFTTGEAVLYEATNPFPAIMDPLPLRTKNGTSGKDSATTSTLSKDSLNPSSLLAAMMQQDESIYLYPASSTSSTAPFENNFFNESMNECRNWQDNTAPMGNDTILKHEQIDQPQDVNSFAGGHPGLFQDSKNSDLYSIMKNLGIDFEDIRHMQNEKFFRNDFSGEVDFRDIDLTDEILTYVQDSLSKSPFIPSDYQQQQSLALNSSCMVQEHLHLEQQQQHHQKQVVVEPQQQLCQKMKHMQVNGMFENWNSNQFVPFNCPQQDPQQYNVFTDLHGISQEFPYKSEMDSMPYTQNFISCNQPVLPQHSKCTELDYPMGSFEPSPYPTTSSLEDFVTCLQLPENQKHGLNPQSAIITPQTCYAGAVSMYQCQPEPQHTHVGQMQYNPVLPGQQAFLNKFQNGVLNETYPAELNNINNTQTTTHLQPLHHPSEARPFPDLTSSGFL
Chain of Retinoic acid receptor alpha (Homo sapiens) (P10276 whole entry, looked up): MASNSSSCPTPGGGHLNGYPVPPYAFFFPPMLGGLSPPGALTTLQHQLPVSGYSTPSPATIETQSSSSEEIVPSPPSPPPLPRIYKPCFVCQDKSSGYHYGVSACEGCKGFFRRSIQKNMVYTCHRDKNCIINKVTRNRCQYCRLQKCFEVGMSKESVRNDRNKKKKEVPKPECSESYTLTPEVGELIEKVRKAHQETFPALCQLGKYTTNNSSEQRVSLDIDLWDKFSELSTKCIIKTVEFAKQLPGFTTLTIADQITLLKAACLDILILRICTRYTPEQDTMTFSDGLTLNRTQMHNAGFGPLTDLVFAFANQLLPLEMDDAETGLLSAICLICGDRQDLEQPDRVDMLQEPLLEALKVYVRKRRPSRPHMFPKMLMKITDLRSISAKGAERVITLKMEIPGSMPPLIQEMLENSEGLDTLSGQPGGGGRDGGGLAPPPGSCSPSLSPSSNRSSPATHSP
Chain of CCAAT/enhancer-binding protein beta (Homo sapiens) (P17676 whole entry, looked up): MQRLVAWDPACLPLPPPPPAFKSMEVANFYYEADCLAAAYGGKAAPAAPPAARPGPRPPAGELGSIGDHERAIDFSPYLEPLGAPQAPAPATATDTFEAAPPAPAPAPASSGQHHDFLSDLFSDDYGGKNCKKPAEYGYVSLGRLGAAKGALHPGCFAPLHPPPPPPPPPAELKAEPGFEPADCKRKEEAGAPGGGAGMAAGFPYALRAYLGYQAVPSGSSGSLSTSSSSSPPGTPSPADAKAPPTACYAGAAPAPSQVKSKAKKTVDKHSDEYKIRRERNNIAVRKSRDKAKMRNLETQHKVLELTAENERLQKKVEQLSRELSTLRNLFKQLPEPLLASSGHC
Chain of Transcription factor E2F1 (Homo sapiens) (Q01094 whole entry, looked up): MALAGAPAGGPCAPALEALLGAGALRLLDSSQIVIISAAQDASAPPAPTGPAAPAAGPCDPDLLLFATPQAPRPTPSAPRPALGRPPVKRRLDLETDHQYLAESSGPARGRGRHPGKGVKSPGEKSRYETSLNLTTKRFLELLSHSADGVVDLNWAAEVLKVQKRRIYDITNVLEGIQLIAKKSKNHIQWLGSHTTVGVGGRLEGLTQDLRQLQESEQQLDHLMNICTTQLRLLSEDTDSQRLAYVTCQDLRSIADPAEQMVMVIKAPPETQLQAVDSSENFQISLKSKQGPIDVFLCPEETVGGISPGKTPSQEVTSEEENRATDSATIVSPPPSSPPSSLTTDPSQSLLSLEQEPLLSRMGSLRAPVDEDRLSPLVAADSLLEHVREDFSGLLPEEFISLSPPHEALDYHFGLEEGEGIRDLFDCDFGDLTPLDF

CN(C)c1ccccc1
inactive: [1] | [2] | [3] | [4] | [5] | [6] | [7] | [8] | [9] | [10] | [11] | [12] | [13] | [14] | [15] | [16] | [17] | [18]

CCC[CH2][Sn]([Cl])([CH2]CCC)[CH2]CCC
inactive: [4] | [6] | [19] | [10] | [20] | [15] | [16] | [18]
active: [1] 0.0111 µM | [3] 0.0382 µM | [5] 1.41 µM | [7] 3.39 µM | [8] 0.0297 µM | [9] 0.0466 µM | [11] 0.097 µM | [12] 0.552 µM | [13] 0.412 µM | [14] 0.522 µM

CCCCCCCCn1sccc1=O
active: [1] 4.92 µM | [2] 96.1 µM | [3] 3.77 µM | [5] 6.1 µM | [6] 5.97 µM | [7] 3.47 µM | [8] 3.54 µM | [9] 3.51 µM | [10] 14.4 µM | [12] 19.1 µM
inactive: [4] | [11] | [20] | [14] | [15]

Brc1ccc(Oc2ccccc2)cc1
inactive: [1] | [4] | [5] | [6] | [7] | [8] | [9] | [19] | [10] | [11] | [12] | [20] | [14] | [15] | [16] | [18]
active: [3] 100 µM

[O-][Cl+]O
inactive: [1] | [3] | [4] | [6] | [8] | [9] | [10] | [11] | [12] | [20] | [14] | [15] | [16] | [17] | [18]
active: [5] 66.5 µM | [7] 110 µM | [19] 157 µM

CS(=O)(=O)NC(=O)c1cc(Oc2ccc(C(F)(F)F)cc2Cl)ccc1[N+](=O)[O-]
inactive: [1] | [2] | [3] | [4] | [5] | [6] | [7] | [8] | [9] | [10] | [11] | [12] | [13] | [20] | [14] | [15] | [17] | [18]

CCCSC(=O)N(CCC)CCC
inactive: [1] | [3] | [4] | [5] | [6] | [7] | [8] | [9] | [19] | [10] | [11] | [12] | [13] | [20] | [14] | [15]
